Compound activity from PubChem BioAssay.
tim23-1 inh – growth inhibitors of tim23-1 mutant yeast. S. cerevisiae tim23-1 growth, BacTiter-Glo luminescence, 24 h. inhibition, % at 20 µM. 1.3% of 330,000 active. AID 463212;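 active = growth inhibition of the mutant yeast at or above 50%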;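 also: temperature-sensitive mutant grown at 25 °C; plate controls were DMSO-treated mutant yeast for no effect and medium wells lacking yeast for full effect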
TIM10 inh – TIM10 yeast growth inhibition; S. cerevisiae TIM10 strain growth, BacTiter-Glo luminescence, 24 h; inhibition, % at 10 µM; 1.4% of 330,000 active; AID 463195;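 active = inhibition of 40% or more at the single tested concentration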;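 also: wild-type TIM10 isogenic control strain grown at permissive 25 °C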
PfHsp90 yeast 2 – inhibits growth of yeast expressing Plasmodium falciparum Hsp90; AID 504621; inhibition, % at 9.4 µM; 0.32% of 310,000 active; S. cerevisiae expressing PfHsp90, BacTiter-Glo ATP, 48 h; yeast lacking PDR1 and PDR3 efflux regulators;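 active = every replicate shows inhibition above about 80%, whatever the replicate mean, limit read from the data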;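 also: 0% = DMSO neutral controls and 100% = 20 µM radicicol positive controls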
SKKanGAS inh – SKKanGAS growth inhibition | inhibition, % at 7.5 µM | S. pyogenes SKKanGAS, kanamycin growth, BacTiter-Glo, 6 h | 1.3% of 300,000 active | AID 1662;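 active = mean replicate score, as percent of positive control median, at least 50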;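 also: strain carries kanamycin resistance gene driven by streptokinase promoter and grows in 40 µg/ml kanamycin; loss of luminescence reflects streptokinase promoter inhibition or plain growth inhibition; 0% = median of DMSO wells and 100% = positive control at its reference dose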
NALP1 yeast inh – inhibitors of NALP1 inflammasome in yeast; AID 2071; 0.61% of 280,000 active; inhibition, % at 10 µM; S. cerevisiae NALP1/ASC/caspase-1 growth, X-gal OD620, 72 h; in the data active = inhibition mostly above about 24%, no sharp cut-off; inactive = mostly below about 32%
tim10-1 inh – growth inhibitors of tim10-1 mutant yeast; S. cerevisiae tim10-1 ts strain growth, BacTiter-Glo, 24 h; inhibition, % at 20 µM; 2.2% of 330,000 active; AID 463190;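 active = inhibition of at least 40%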;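 also: mutant grown at 25 °C; 0% = DMSO wells with yeast and 100% = wells holding no yeast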
tim10-1 conf – confirmation of tim10-1 mutant yeast growth inhibitors; AID 463213; shares compounds with tim10-1 inh; S. cerevisiae tim10-1 ts strain growth, BacTiter-Glo, 24 h; inhibition, % at 20 µM; 56% of 7,400 active;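 active = inhibition of yeast growth at or above a set limit in either of two repeat tests at 20 µM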;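 also: tim10-1 mutant grown at permissive 25 °C to find synthetic lethal compounds; 0% = DMSO yeast wells and 100% = medium wells without yeast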
Starred values were filed as active, the others as inactive. Hits are enriched below; roughly 4.8% of the tested compounds scored in any of these assays.

Cc1ccc2c(COC(=O)c3ccc(NC(=O)CC#N)cc3)cc(=O)oc2c1C was read as tim23-1 inh 4.0, TIM10 inh 11.9, PfHsp90 yeast 2 -19.5, SKKanGAS inh 2.1, NALP1 yeast inh 24.5 and tim10-1 inh 8.3.
`O=C(COc1ccc(Cl)cc1Br)Nc1cccc(S(=O)(=O)N2CCCC2)c1` gave tim23-1 inh 19.8, TIM10 inh -16.9, PfHsp90 yeast 2 -10.6 and tim10-1 inh 4.4.
For O=C(CSc1n[nH]c(-c2ccccc2O)n1)N1CCCc2ccccc21 the results were tim23-1 inh 30.8, TIM10 inh 27.0, PfHsp90 yeast 2 5.2, SKKanGAS inh -0.7, NALP1 yeast inh 14.2, tim10-1 inh 44.5* and tim10-1 conf 25.4.
`c1ccc(Cc2nnc(Sc3ccccc3)c3ccccc23)cc1` gave tim23-1 inh 22.0, TIM10 inh 15.1, SKKanGAS inh 7.4, NALP1 yeast inh 0.8 and tim10-1 inh 35.4.
`Clc1ccc2c(c1)-c1nnc(Br)n1-c1ccccc1S2` gave tim23-1 inh 46.2, TIM10 inh -3.1, PfHsp90 yeast 2 6.1, SKKanGAS inh 19.4, NALP1 yeast inh 7.5, tim10-1 inh 47.5* and tim10-1 conf 14.4.
Screening CCn1cc(CNC(=O)c2cccc([N+](=O)[O-])c2)c(C)n1 returned tim23-1 inh 5.7, TIM10 inh -18.6, PfHsp90 yeast 2 -1.3, SKKanGAS inh -6.7, NALP1 yeast inh 19.5 and tim10-1 inh 14.8.
`O=C(N/N=C/c1cccnc1)c1cc(-c2ccc(Cl)cc2)nc2ccccc12` gave tim23-1 inh 36.8, TIM10 inh 15.5, PfHsp90 yeast 2 17.3, SKKanGAS inh -1.4 and tim10-1 inh 18.3.
`Cc1ccc(-c2nnc(-c3ccccc3)c(-c3ccccc3)n2)cc1` gave tim23-1 inh 21.1, TIM10 inh 26.1, PfHsp90 yeast 2 2.8, SKKanGAS inh 1.3, NALP1 yeast inh 9.6 and tim10-1 inh 33.0.
`O=C(Nc1ccc2c(c1)OCCO2)c1ccc(Br)s1` gave PfHsp90 yeast 2 -6.9, SKKanGAS inh 1.3 and NALP1 yeast inh 32.8.
Screening Cc1cnc(NC(=O)Nc2ccccc2)c(C)n1 returned tim23-1 inh 6.8, TIM10 inh 16.7, PfHsp90 yeast 2 14.9, SKKanGAS inh -2.3, NALP1 yeast inh 9.8 and tim10-1 inh 9.7.
Screening CCOC(=O)c1c(N)sn(-c2ccccc2)c1=S returned tim23-1 inh 7.7, TIM10 inh -5.1, PfHsp90 yeast 2 8.2, SKKanGAS inh 9.0, NALP1 yeast inh 14.5 and tim10-1 inh 2.8.
`CC1CC(C)(C)NC(=S)N1CCCC(=O)Nc1ccc(F)c(F)c1` (stereo not given) gave tim23-1 inh -9.5, TIM10 inh 0.8, PfHsp90 yeast 2 3.8, SKKanGAS inh 1.1, NALP1 yeast inh 29.6 and tim10-1 inh 20.8.
O=C(Nc1ccc(S(=O)(=O)N2CCCCC2)cc1)c1cccnc1Cl was read as tim23-1 inh 22.2, TIM10 inh 19.6, PfHsp90 yeast 2 24.7, SKKanGAS inh 0.9, tim10-1 inh 42.2* and tim10-1 conf 25.8.
`Cc1ccc(-c2csc(=S)[nH]2)cc1` gave tim23-1 inh 26.7, TIM10 inh 19.4, PfHsp90 yeast 2 -4.2, SKKanGAS inh 1.4, NALP1 yeast inh -3.6 and tim10-1 inh 19.9.
CC(/C=N/n1c(-c2cccnc2)n[nH]c1=S)=C\c1ccccc1 was read as tim23-1 inh -20.4, TIM10 inh 5.6, PfHsp90 yeast 2 6.3, SKKanGAS inh 37.6, NALP1 yeast inh -1.6 and tim10-1 inh 31.1.
For Cn1nc(-c2ccccc2)cc1NC(=O)Nc1ccc(C(C)(C)C)cc1 the results were tim23-1 inh 39.5, TIM10 inh 25.9, PfHsp90 yeast 2 -10.9, SKKanGAS inh 19.6, tim10-1 inh 40.6* and tim10-1 conf 38.7*.
For COc1ccc(-n2c(C)cc(C(=O)COC(=O)Cn3cnc4ccccc43)c2C)cc1 the results were tim23-1 inh 35.0, TIM10 inh 27.6, PfHsp90 yeast 2 -13.3, SKKanGAS inh 6.2, NALP1 yeast inh -2.8, tim10-1 inh 52.9* and tim10-1 conf 27.5.
`O=C(N/N=C/c1cc([N+](=O)[O-])ccc1Cl)c1cc(-c2ccccc2)nc2ccccc12` gave tim23-1 inh -2.9, TIM10 inh -21.0, PfHsp90 yeast 2 -38.6, SKKanGAS inh -4.7 and tim10-1 inh -9.1.
For COC(=O)N1C(=O)[C@@](c2ccccc2)(C2CCCCC2)N1C(=O)OC the results were tim23-1 inh -1.1, TIM10 inh -1.2, PfHsp90 yeast 2 -12.8, SKKanGAS inh -2.2, NALP1 yeast inh 22.5, tim10-1 inh 49.8* and tim10-1 conf 45.0*.
For Cc1cccc(OCCCSc2nc3ccccc3[nH]2)c1 the results were tim23-1 inh -16.8, TIM10 inh 3.0, PfHsp90 yeast 2 52.3, SKKanGAS inh -19.0, NALP1 yeast inh -21.1 and tim10-1 inh -0.1.
For Cn1c(=O)c2c(ncn2CC(=O)N/N=C/C(Br)=C/c2ccccc2)n(C)c1=O the results were tim23-1 inh 17.1, TIM10 inh 18.9, PfHsp90 yeast 2 8.5, SKKanGAS inh -10.1, NALP1 yeast inh 42.2 and tim10-1 inh 28.1.
Screening COc1cccc(/C=N/n2c(C3CCCCC3)n[nH]c2=S)c1 returned tim23-1 inh 41.7, TIM10 inh 33.4, PfHsp90 yeast 2 13.7, SKKanGAS inh 6.4, NALP1 yeast inh -3.8 and tim10-1 inh 28.9.
For CCCn1cnc2c(sc3nc4c(cc32)CSC(C)(C)C4)c1=O the results were tim23-1 inh 28.6, TIM10 inh 32.0, PfHsp90 yeast 2 -29.8, SKKanGAS inh -8.8, tim10-1 inh 41.1* and tim10-1 conf 7.5.
`CCOC(=O)/C=C1\SCC(=O)N1CC(=O)N1CCOCC1` gave tim23-1 inh 8.9, TIM10 inh 11.1, PfHsp90 yeast 2 2.6, SKKanGAS inh -3.9, NALP1 yeast inh 3.6 and tim10-1 inh 8.0.
Screening COc1ccc(CCNC(=O)Nc2cccs2)c(OC)c1 returned tim23-1 inh 31.6, TIM10 inh 24.3, PfHsp90 yeast 2 -0.3, SKKanGAS inh 3.9, NALP1 yeast inh 14.1, tim10-1 inh 40.8* and tim10-1 conf 36.2*.
Screening O=[N+]([O-])c1ccc(NCCNS(=O)(=O)c2ccccc2)cc1 returned tim23-1 inh 9.5, TIM10 inh 1.5, PfHsp90 yeast 2 -4.8, SKKanGAS inh -7.9, NALP1 yeast inh 0.9 and tim10-1 inh 6.5.
